# Reference: PubChem BioAssay (EPA / NIEHS)
# Inconclusive results are not listed. Active and inactive are the calls of the source. The calls were made as follows: active = hit-call score of the fitted dose curve at least 0.9, where 1 is the maximum; inconclusive = response in the unintended direction; inactive = score below 0.9.
# Legend:
# [1] = target: sheep Cyclooxygenase-2 (Cox2), PTGS2 (gene 443460) (UniProt P79208); experiment: NVS_ENZ_oCOX2: NovaScreen (NVS) Enzymatic Assay for sheep Cyclooxygenase-2 (Cox2) (AID 2283231)
# sheep Cyclooxygenase-2 (Cox2), PTGS2 (gene 443460), sequence (P79208 whole entry, looked up): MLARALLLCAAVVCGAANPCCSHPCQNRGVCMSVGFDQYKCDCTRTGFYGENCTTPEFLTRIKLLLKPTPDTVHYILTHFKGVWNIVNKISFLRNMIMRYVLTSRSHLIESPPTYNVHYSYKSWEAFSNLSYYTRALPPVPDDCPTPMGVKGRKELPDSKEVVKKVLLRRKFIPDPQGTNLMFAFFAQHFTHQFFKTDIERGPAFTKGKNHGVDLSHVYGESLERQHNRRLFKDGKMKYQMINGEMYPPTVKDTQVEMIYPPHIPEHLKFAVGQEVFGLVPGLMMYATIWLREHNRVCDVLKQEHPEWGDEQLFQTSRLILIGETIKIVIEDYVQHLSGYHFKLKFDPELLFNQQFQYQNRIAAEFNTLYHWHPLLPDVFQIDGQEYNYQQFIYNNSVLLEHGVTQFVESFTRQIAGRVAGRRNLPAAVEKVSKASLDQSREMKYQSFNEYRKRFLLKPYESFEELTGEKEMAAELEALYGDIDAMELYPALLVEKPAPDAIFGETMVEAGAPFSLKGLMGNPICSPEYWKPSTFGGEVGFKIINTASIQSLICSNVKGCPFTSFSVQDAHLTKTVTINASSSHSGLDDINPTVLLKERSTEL
# How it was run: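 Compounds were first run at 25 uM in duplicate against tissue-extracted ovine COX-2; those passing a preset inhibition threshold went to singleton concentration-response testing with a 50 uM maximum. Read-out: absorbance at 0.66 hour.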
# [2] = target: human Vascular Endothelial Growth Factor Receptor 2 (VEGFR2), KDR (gene 3791) (UniProt P35968); experiment: NVS_ENZ_hVEGFR2: NovaScreen (NVS) Enzymatic Assay for human Vascular Endothelial Growth Factor Receptor 2 (VEGFR2) (AID 2283230)
# human Vascular Endothelial Growth Factor Receptor 2 (VEGFR2), KDR (gene 3791), sequence (P35968 whole entry, looked up): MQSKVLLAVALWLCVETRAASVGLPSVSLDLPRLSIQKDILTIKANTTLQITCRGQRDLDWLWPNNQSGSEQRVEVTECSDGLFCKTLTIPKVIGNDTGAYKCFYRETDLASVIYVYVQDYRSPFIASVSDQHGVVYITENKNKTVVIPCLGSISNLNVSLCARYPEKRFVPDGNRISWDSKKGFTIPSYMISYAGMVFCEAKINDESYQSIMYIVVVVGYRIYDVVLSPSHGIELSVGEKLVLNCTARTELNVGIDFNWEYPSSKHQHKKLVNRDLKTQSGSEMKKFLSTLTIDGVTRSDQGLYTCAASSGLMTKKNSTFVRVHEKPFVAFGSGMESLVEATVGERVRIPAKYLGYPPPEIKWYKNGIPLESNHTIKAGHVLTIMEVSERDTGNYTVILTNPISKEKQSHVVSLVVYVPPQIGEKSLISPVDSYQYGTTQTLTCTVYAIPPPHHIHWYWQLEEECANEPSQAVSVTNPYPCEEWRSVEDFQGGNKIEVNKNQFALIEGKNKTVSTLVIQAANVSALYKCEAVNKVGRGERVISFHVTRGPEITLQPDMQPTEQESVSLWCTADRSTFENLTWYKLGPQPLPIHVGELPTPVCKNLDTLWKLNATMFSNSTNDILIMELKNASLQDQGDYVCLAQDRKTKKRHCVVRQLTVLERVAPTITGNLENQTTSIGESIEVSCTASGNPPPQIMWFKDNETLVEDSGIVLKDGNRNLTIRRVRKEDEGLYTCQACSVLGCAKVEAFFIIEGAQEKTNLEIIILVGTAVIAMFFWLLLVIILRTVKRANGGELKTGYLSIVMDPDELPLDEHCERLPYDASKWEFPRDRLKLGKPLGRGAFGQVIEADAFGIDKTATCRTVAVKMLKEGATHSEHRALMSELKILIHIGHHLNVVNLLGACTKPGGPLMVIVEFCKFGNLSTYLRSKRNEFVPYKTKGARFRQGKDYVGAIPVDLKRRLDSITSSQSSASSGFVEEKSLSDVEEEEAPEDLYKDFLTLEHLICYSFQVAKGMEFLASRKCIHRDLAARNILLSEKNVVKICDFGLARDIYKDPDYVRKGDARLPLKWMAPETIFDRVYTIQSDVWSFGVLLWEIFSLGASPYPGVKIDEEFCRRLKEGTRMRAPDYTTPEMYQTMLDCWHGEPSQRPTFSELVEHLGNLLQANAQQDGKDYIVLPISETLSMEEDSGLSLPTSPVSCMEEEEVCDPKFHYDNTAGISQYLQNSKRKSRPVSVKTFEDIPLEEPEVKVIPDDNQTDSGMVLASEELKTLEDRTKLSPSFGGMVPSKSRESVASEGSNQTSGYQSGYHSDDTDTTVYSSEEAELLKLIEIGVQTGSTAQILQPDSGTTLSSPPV
# How it was run: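 Cell-free recombinant VEGFR2 kinase, fluorescent substrate with electrophoretic mobility-shift separation; read 1 h after dosing. Screened at 25 uM in duplicate, hits to concentration-response up to 50 uM; loss-of-signal versus DMSO.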
# [3] = target: rat Catechol-O-Methyl Transferase (COMT), Comt (gene 24267) (UniProt P22734); experiment: NVS_ENZ_rCOMT: NovaScreen (NVS) Enzymatic Assay for rat Catechol-O-Methyl Transferase (COMT) (AID 2283235)
# rat Catechol-O-Methyl Transferase (COMT), Comt (gene 24267), sequence (P22734 whole entry, looked up): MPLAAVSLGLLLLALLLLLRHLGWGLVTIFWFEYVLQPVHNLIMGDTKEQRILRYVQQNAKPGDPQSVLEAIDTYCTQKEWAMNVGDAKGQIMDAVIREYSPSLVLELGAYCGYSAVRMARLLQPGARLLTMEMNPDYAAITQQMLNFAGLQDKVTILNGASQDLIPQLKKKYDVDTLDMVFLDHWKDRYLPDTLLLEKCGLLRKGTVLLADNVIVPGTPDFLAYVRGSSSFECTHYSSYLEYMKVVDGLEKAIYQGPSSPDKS
# How it was run: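 Rat dorsal striatum extract served as COMT source; product quantified by HPLC/spectrophotometry, read at 0 h after dosing. Primary single-concentration screen at 25 uM, followed by concentration series to a 50 uM maximum.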
# [4] = target: sheep Cyclooxygenase-1 (Cox1), PTGS1 (gene 443551) (UniProt P05979); experiment: NVS_ENZ_oCOX1: NovaScreen (NVS) Enzymatic Assay for sheep Cyclooxygenase-1 (Cox1) (AID 2283239);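 also: actives reduce cyclooxygenase activity so potencies are for inhibitors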
# sheep Cyclooxygenase-1 (Cox1), PTGS1 (gene 443551), sequence (P05979 whole entry, looked up): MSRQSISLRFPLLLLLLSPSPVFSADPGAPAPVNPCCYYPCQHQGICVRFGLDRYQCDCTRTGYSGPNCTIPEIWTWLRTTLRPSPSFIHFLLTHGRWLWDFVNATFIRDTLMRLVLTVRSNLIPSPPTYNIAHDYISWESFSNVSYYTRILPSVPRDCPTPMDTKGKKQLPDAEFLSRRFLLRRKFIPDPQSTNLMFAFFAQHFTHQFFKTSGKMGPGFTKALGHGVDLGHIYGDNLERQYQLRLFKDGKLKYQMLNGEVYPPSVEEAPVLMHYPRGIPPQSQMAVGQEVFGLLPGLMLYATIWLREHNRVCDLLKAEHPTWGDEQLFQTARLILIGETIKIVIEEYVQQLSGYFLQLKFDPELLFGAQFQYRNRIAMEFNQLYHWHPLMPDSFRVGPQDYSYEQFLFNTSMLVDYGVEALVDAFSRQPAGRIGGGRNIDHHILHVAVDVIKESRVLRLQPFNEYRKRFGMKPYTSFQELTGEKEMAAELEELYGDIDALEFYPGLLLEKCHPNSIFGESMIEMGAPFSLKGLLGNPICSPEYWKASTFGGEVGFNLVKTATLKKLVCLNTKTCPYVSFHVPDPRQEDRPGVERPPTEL
# How it was run: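 Cell-free colorimetric assay of enzyme activity in a native extract of ovine seminal vesicles. Absorbance was read 0.66 hour after compound addition. Loss of signal relative to the DMSO negative control was scored, with actives from the 25 uM duplicate primary screen retested in concentration series.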
# [5] = target: rat Constitutive Nitric Oxide Synthase (CNOS), Nos1 (gene 24598) (UniProt P29476); experiment: NVS_ENZ_rCNOS: NovaScreen (NVS) Enzymatic Assay for rat Constitutive Nitric Oxide Synthase (CNOS) (AID 2283236)
# rat Constitutive Nitric Oxide Synthase (CNOS), Nos1 (gene 24598), sequence (P29476 whole entry, looked up): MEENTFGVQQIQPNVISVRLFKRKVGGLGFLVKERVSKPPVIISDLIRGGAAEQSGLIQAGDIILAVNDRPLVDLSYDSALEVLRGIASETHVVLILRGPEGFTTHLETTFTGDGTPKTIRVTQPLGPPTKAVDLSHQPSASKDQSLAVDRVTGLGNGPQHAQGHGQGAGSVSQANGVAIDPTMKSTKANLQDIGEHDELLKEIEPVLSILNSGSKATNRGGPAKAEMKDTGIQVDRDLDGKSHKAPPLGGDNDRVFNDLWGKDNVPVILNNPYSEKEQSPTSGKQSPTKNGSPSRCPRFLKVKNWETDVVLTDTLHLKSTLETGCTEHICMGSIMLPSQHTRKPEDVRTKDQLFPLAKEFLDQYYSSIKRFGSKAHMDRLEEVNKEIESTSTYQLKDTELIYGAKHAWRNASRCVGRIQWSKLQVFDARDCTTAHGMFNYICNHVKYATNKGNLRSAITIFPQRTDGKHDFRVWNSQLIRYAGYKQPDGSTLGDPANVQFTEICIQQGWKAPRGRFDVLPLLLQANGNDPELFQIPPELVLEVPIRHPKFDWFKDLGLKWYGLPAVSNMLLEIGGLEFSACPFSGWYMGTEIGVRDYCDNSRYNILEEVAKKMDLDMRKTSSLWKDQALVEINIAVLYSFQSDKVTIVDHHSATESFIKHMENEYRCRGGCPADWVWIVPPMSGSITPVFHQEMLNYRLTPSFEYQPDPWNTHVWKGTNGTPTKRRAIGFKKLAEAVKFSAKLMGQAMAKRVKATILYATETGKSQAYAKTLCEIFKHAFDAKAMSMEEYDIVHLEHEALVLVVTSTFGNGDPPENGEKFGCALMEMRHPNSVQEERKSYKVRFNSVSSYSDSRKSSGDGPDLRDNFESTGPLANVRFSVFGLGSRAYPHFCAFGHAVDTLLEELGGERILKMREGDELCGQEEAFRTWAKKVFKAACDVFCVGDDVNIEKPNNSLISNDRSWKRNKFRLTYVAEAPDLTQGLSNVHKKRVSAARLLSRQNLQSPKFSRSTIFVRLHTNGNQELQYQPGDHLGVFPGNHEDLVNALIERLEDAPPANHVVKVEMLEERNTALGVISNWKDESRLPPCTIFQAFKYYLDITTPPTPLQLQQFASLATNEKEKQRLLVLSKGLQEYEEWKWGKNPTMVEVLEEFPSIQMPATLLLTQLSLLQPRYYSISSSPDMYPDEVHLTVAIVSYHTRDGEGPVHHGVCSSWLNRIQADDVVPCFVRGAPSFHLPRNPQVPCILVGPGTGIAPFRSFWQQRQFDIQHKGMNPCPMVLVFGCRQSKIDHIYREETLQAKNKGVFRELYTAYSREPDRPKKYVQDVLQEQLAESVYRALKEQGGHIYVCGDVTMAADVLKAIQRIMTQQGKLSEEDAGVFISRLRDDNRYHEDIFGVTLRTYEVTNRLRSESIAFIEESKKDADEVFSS
# How it was run: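 Single 25 uM duplicate screen, then concentration series to 50 uM for chemicals meeting threshold. Rat brain membrane-derived CNOS activity detected radiometrically by filtration and scintillation counting, 1 h after compound addition; DMSO as baseline.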
# [6] = target: rat Monoamine Oxidase, MAO-B, Central (MAOBC), Maob (gene 25750) (UniProt P19643); experiment: NVS_ENZ_rMAOBC: NovaScreen (NVS) Enzymatic Assay for rat Monoamine Oxidase, MAO-B, Central (MAOBC) (AID 2283238)
# rat Monoamine Oxidase, MAO-B, Central (MAOBC), Maob (gene 25750), sequence (P19643 whole entry, looked up): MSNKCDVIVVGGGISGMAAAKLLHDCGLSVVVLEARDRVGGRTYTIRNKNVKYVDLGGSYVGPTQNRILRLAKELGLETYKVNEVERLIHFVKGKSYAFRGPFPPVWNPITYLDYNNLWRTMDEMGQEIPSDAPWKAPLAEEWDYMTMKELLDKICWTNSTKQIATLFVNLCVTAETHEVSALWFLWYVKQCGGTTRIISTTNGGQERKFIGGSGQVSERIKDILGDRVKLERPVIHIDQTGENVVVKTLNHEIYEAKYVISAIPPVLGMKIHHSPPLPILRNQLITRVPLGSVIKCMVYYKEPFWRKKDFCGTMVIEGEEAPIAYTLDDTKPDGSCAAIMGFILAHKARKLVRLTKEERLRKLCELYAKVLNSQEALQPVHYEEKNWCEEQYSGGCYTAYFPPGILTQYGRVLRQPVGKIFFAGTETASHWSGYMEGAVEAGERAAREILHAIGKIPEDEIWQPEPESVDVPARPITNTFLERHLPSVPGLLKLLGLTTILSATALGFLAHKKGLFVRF
# How it was run: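 Actives from a duplicate 25 uM screen went on to singleton concentration-response with a 50 uM maximum. Enzyme source was rat brain tissue MAO-B, assayed cell-free. Radiolabelled product was counted by scintillation 1.17 h post-dose, with signal loss relative to DMSO.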
# [7] = target: rat Acetylcholinesterase (AChE), Ache (gene 83817) (UniProt P37136); experiment: NVS_ENZ_rAChE: NovaScreen (NVS) Enzymatic Assay for rat Acetylcholinesterase (AChE) (AID 2283233)
# How it was run: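 Compounds first screened at 25 uM in duplicate, then those passing threshold tested in concentration series up to 50 uM, against AChE from rat brain membranes. Enzyme activity read by absorbance at 0.33 h; inhibition scored versus DMSO.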
# [8] = target: rat Monoamine Oxidase, MAO-B, Peripheral (MAOBP), Maob (gene 25750) (UniProt P19643); experiment: NVS_ENZ_rMAOBP: NovaScreen (NVS) Enzymatic Assay for rat Monoamine Oxidase, MAO-B, Peripheral (MAOBP) (AID 2283242)
# rat Monoamine Oxidase, MAO-B, Peripheral (MAOBP), Maob (gene 25750), sequence (P19643 whole entry, looked up): as above
# [9] = tested on: rat Monoamine Oxidase, MAO-A, Peripheral (MAOAP), gene 29253; experiment: NVS_ENZ_rMAOAP: NovaScreen (NVS) Enzymatic Assay for rat Monoamine Oxidase, MAO-A, Peripheral (MAOAP) (AID 2283237)
# How it was run: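 Scintillation counting tracked MAO-A activity in a cell-free rat liver mitochondrial membrane prep, read 1.17 hours after compound addition. Single-point duplicate testing at 25 uM preceded concentration-response follow-up; activity was fitted relative to DMSO.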
# [10] = tested on: bovine Angiotensin II Receptor Type 2 (AT2), gene 407157; experiment: NVS_GPCR_bAT2: NovaScreen (NVS) G Protein-Coupled Receptor Assay for bovine Angiotensin II Receptor Type 2 (AT2) (AID 2283240)
# How it was run: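 Radioligand displacement on bovine cerebellar membranes, 1 hour incubation, filter-based scintillation counting; loss of signal vs DMSO. Duplicate single-point screen at 25 uM, then concentration-response to 50 uM maximum.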
smiles,measurement,setting,value
c1ccc(OP(Oc2ccccc2)Oc2ccccc2)cc1,outcome,[1],inactive
ClC1=C(Cl)C2(Cl)C3C(Cl)C(Cl)CC3C1(Cl)C2(Cl)Cl (centres undefined),outcome,[2],inactive
CSC(C)(C)C=NO,outcome,[3],inactive
CC1(C)CN=C(NN=C(/C=C/c2ccc(C(F)(F)F)cc2)/C=C/c2ccc(C(F)(F)F)cc2)NC1,AC50,[1],17.4 µM (active)
same,AC50,[4],5.74 µM (active)
CCOP(=S)(OCC)SCSCC,outcome,[4],inactive
CCCCc1ccccc1,outcome,[3],inactive
ClC(Cl)(Cl)c1ccccc1,outcome,[5],inactive
same,outcome,[6],inactive
CCCCN(CCCC)SN(C)C(=O)Oc1cccc2c1OC(C)(C)C2,outcome,[2],inactive
same,AC50,[7],1.13 µM (active)
CCOC(=O)c1ccccc1C(=O)OCC,outcome,[8],inactive
Nc1cc2c3c(c1)C(c1ccccc1)=N[C@@H](NC(=O)c1cccnc1)C(=O)N3CC2,outcome,[7],inactive
same,AC50,[4],15.1 µM (active)
Nc1ccc2ccccc2c1,AC50,[1],7.93 µM (active)
CCCN(CCC)c1c([N+](=O)[O-])cc(C(C)C)cc1[N+](=O)[O-],outcome,[2],inactive
O=[N+]([O-])c1ccc(Cl)c(Cl)c1,AC50,[1],18.5 µM (active)
O=c1[nH]c2ccccc2c(=O)o1,AC50,[4],4.96 µM (active)
CCOP(=S)(S)OCC,outcome,[4],inactive
Nc1ccc(Cl)cc1,outcome,[4],inactive
Cc1cccc(N)c1,outcome,[2],inactive
ClC(Cl)c1ccccc1,outcome,[9],inactive
Cc1ccc(O)cc1C,outcome,[9],inactive
same,AC50,[6],47 µM (active)
[N-]=[N+]=[N-],outcome,[5],inactive
same,outcome,[6],inactive
CC(C)(C)OOC(C)(C)C,AC50,[6],13.1 µM (active)
O=c1ssc(Cl)c1Cl,outcome,[2],inactive
same,outcome,[4],inactive
CC(Cc1ccc(OCC(=O)O)cc1)NCC(O)c1csc(C(F)(F)F)n1 (centres undefined),outcome,[3],inactive
CCCCCCCc1ccc(O)cc1,AC50,[6],25 µM (active)
Cc1ccc(N)cc1N,AC50,[5],6.59 µM (active)
same,outcome,[10],inactive
CCN(CC)c1ccccc1,outcome,[8],inactive
